{
  "source": "PubChem BioAssay AID1985",
  "about": "(Southern Research Specialized Biocontainment Screening …, 2009)",
  "note": "Screen size: about 2,300 compounds; about 1,000 (43%) were called active. The set was probably picked from earlier hits. Some of the results follow. Results with a measured potency or affinity are listed apart. A number with no mark means an inactive call. The rule behind the calls is not given here.",
  "data": [
    {"test": "modified counter assay using GFP fluorescence, PhoP regulon inhibitor project, dose response (AID 1985)", "settings": "S. Typhi, 4 h; series mostly up to 150 µM; inhibition: at the top concentration", "units": {"inhibition": "%"}, "values": [
      {"smiles": "Cc1c(CCN)ccc2c1[nH]c1ccccc12", "inhibition": 26.4},
      {"smiles": "Cc1c(C=O)c2ccccn2c1C(=O)c1ccccc1", "inhibition": 21.6},
      {"smiles": "O=C(N/N=C/c1c(Cl)nc2ccccn2c1=O)c1cccnc1", "inhibition": -34.3},
      {"smiles": "Oc1ccc(-c2nc3ncccn3c2Nc2ccc3c(c2)OCCO3)cc1", "inhibition": 15.1},
      {"smiles": "CC(C)CC(c1nnnn1Cc1ccco1)N1CCN(c2cccc(Cl)c2)CC1", "note": "(stereo not drawn)", "inhibition": 17.4},
      {"smiles": "COc1cccc(C2=NO[C@@H]3C(=O)N(Cc4ccccc4)C(=O)[C@H]23)c1OC", "inhibition": 6.49},
      {"smiles": "CCOC(=O)/C=C1/N(C)c2ccccc2C1(C)C", "inhibition": -30.2},
      {"smiles": "CC(Oc1ccc(/C=N/NC(=O)Cc2cccc3ccccc23)cc1)C(=O)O", "note": "(stereo not drawn)", "inhibition": 0.72},
      {"smiles": "COc1ccc(/C=N/Nc2cc(C)nc3ccccc23)cc1", "inhibition": -40.8},
      {"smiles": "Cc1ccc(N/N=C/c2ccncc2)cc1", "inhibition": -6.54},
      {"smiles": "Cc1cc(N/N=C/c2ccc(F)cc2)nc(NCc2ccccc2)n1", "inhibition": 17.8},
      {"smiles": "COc1ccc(/C=N/NC2=NCCCCC2)c(OC)c1", "inhibition": 20.2},
      {"smiles": "CCOC(=O)c1c(C)sc2c1N(C(C)=O)c1cc(Cl)ccc1S2", "inhibition": -3.33},
      {"smiles": "CCCC1(c2ccccc2)NC(=O)N(CC(=O)Nc2ccccc2C(F)(F)F)C1=O", "note": "(stereo not drawn)", "inhibition": 27.4},
      {"smiles": "O=C1C2C3C=CC(CC3)C2C(=O)N1/N=C/c1ccc(O)cc1", "note": "(stereo not drawn)", "inhibition": -1.35},
      {"smiles": "CCN(CC)S(=O)(=O)c1ccc(/C(O)=C(\\C#N)c2nc3ccccc3n2C)cc1", "inhibition": -25.9},
      {"smiles": "Cn1c(-c2ccc(CN3CCCCC3)o2)nc2ccccc21", "inhibition": -0.13},
      {"smiles": "COc1ccc(CNc2nc3ccccc3n2C)c(O)c1", "inhibition": 16.9},
      {"smiles": "CCN(CC)CCn1c(NCc2cc(OC)ccc2OC)nc2ccccc21", "inhibition": -0.33},
      {"smiles": "Cc1cccc(NS(=O)(=O)c2ccc3c(c2)OCCO3)c1", "inhibition": 1.22},
      {"smiles": "CC1(C)N=C(N)NC(Nc2cccc(Br)c2)=N1", "inhibition": -11.3},
      {"smiles": "CCN(CC)CC#CC(C)OCOCC#CCOC", "note": "(stereo not drawn)", "inhibition": -5.3},
      {"smiles": "CNc1ccc(SC#N)cc1", "inhibition": 30.1},
      {"smiles": "O=C(CCn1cccc1)Nc1ccc(OC(F)(F)F)cc1", "inhibition": -1.93},
      {"smiles": "NC1=NC2(CCCCC2)n2c(nc3ccccc32)N1", "inhibition": -8.01},
      {"smiles": "COc1ccc(NC2=Nc3ccccc3CC2)cc1", "inhibition": 11.2},
      {"smiles": "Cc1ccc(C(=O)NCC(=O)NCCc2ccc(S(N)(=O)=O)cc2)s1", "inhibition": 10.8},
      {"smiles": "CCN1C(=O)N/C(=C/c2cc(C)n(Cc3ccccc3)c2C)C1=O", "inhibition": 30.9},
      {"smiles": "N=c1ccccn1CC(O)COc1ccccc1", "note": "(stereo not drawn)", "inhibition": -17.7},
      {"smiles": "Cc1c(Cl)cccc1NC(=O)C1CCN(S(C)(=O)=O)CC1", "inhibition": -19.9},
      {"smiles": "Cc1ccc(N(C(=O)c2sc(C)nc2C)C(C(=O)NCc2ccco2)c2ccccc2)cc1", "note": "(stereo not drawn)", "inhibition": -2.74},
      {"smiles": "Fc1cccc(Cl)c1CSc1ccc(-c2ccco2)nn1", "inhibition": -8.68},
      {"smiles": "Cc1cccc(OCC(=O)Nc2nonc2NC(=O)COc2cccc(C)c2)c1", "inhibition": 18.1},
      {"smiles": "COc1ccccc1NC(=O)Cn1c(=O)n(CCc2c[nH]c3ccccc23)c(=O)c2cccnc21", "inhibition": 2.09},
      {"smiles": "CC(=O)Nc1ccc(NC(=O)CSc2ccc(-c3ccco3)nn2)cc1", "inhibition": -9.15},
      {"smiles": "Cc1ccc(C)c(NC(=O)CSc2nnc([C@@H](N)Cc3c[nH]c4ccccc34)o2)c1", "inhibition": 22.6},
      {"smiles": "CC(C)CC(=O)N1CCN(C(=O)CCC2CCCC2)CC1", "inhibition": 1.22},
      {"smiles": "CC(C)c1ccc(C2C(C#N)=C(N)Oc3c2oc(CO)cc3=O)cc1", "note": "(stereo not drawn)", "inhibition": 32.6},
      {"smiles": "CNS(=O)(=O)c1cc(OC)ccc1OC", "inhibition": -17.8},
      {"smiles": "C#CC[N+]1(CC#Cc2ccc(C#CC[N+]3(CC#C)CCOCC3)cc2)CCOCC1", "inhibition": 36},
      {"smiles": "Nc1c(-c2ccccc2)sc2ccc3ccccc3[n+]12", "inhibition": -6.95},
      {"smiles": "CCc1ccc(Nc2n[n+](-c3ccccc3)c(-c3c(Cl)cccc3Cl)s2)cc1", "inhibition": 22.9},
      {"smiles": "C(=N\\Nc1nc2ccccc2[nH]1)/c1ccc2ncccc2c1", "inhibition": 22.9},
      {"smiles": "COC(=O)CC1C(=O)NCCN1C(=O)CSc1nc2ccc([N+](=O)[O-])cc2s1", "note": "(stereo not drawn)", "inhibition": -5.58},
      {"smiles": "O=C(O)COc1ccc(/C=C/c2nc3ccc([N+](=O)[O-])cc3s2)cc1", "inhibition": 24.7},
      {"smiles": "O=C(N/N=C/c1cccnc1)c1ccc([N+](=O)[O-])cc1Cl", "inhibition": 20.2},
      {"smiles": "Cc1cccc(NC(=O)c2ccccc2Br)n1", "inhibition": 7.12},
      {"smiles": "Cc1cc(=O)n2nc(N3CCCC(C(=O)NC4CCCCC4C)C3)sc2n1", "note": "(stereo not drawn)", "inhibition": -11},
      {"smiles": "COC(=O)c1ccc(Cn2cnc3ccccc3c2=O)cc1", "inhibition": -24.3},
      {"smiles": "N#CCCn1c2ccccc2c2nc3ccccc3nc21", "inhibition": -14.3},
      {"smiles": "O=S(=O)(Nc1c(S(=O)(=O)c2ccccc2)c2nc3ccccc3nc2n1C1CCCCC1)c1ccccc1", "inhibition": 10.3},
      {"smiles": "CCCCn1c(NS(=O)(=O)c2ccc(C)cc2)c(S(=O)(=O)c2ccccc2)c2nc3ccccc3nc21", "inhibition": 16.6},
      {"smiles": "CCOC(=O)CSc1nc(-c2ccccc2)nc2ccccc12", "inhibition": -13.8},
      {"smiles": "Cc1cccc(S(=O)(=O)c2c(N)n(/N=C/c3ccccc3)c3nc4ccccc4nc23)c1", "inhibition": -12},
      {"smiles": "CCCCn1c(NCc2ccccc2NS(=O)(=O)c2ccc(C)cc2)nc2ccccc21", "inhibition": 0.61},
      {"smiles": "CCC(=O)N(Cc1cc2cc(OC)ccc2[nH]c1=O)c1ccc(C)cc1C", "inhibition": -1.85},
      {"smiles": "O=C(CCS(=O)(=O)c1ccccc1)Nc1ccc2c(c1)C(=O)NC2=O", "inhibition": -8.55},
      {"smiles": "Cc1ccc2nsnc2c1S(=O)(=O)NCc1ccc2c(c1)OCO2", "inhibition": -19.2},
      {"smiles": "c1cncc(CSc2ccc(-c3cccs3)nn2)c1", "inhibition": 21.3},
      {"smiles": "c1ccc2c(c1)CCN(c1nc3ccccc3n3cnnc13)C2", "inhibition": -0.2},
      {"smiles": "COc1ccc2c(c1OC)C(=O)N(c1ccc(C)cc1)C2=O", "inhibition": -3.73},
      {"smiles": "Cc1cc(C(F)F)n2nc(C(=O)Nc3cc(C)on3)nc2n1", "inhibition": -28.2},
      {"smiles": "Cc1[nH]nc2c1C(C1CC=CCC1)C(C#N)=C(N)O2", "note": "(stereo not drawn)", "inhibition": -24.6},
      {"smiles": "CC1(C)CC(=O)C2=C(C1)N(c1ccc(F)cc1)C(=O)CC2c1ccsc1", "note": "(stereo not drawn)", "inhibition": -3.27},
      {"smiles": "COc1ccc(-n2c3c(cc(C(=O)Nc4cccc(C)n4)c2=O)C(=O)CC(C)(C)C3)cc1", "inhibition": 8.22},
      {"smiles": "CCc1ccc(NC2=NCCCS2)cc1", "inhibition": 33.4},
      {"smiles": "CCCCN(C)C(=O)c1ccc(S(=O)(=O)N2CCOCC2)cc1", "inhibition": -15},
      {"smiles": "CSc1ccc(NC(=O)C(C)N2CCN(C)CC2)cc1", "note": "(stereo not drawn)", "inhibition": 20.9},
      {"smiles": "CC(C)c1c(O)nc(SCC(=O)N2CCOCC2)[nH]c1=O", "inhibition": 15.7},
      {"smiles": "CCCCC(=O)Nc1ccc2c(c1)C(=O)NC2=O", "inhibition": 3.13},
      {"smiles": "Nc1nc(SCC(=O)Nc2ccc3c(c2)CCC3)n[nH]1", "inhibition": 24.4},
      {"smiles": "Cc1cc(C)c2c(=O)[nH]c(SCC(=O)N3CCCCC3)nc2n1", "inhibition": 12.4},
      {"smiles": "CCCC1(c2ccccc2)NC(=O)N(CC(=O)Nc2cc(S(=O)(=O)N3CCOCC3)ccc2Cl)C1=O", "note": "(stereo not drawn)", "inhibition": -10.2}
    ]}
  ]
}
